USP8 block: inhibitors of human USP8 deubiquitinase | Ubiquitin carboxyl-terminal hydrolase 8 (Homo sapiens), P40818 | purified USP8, Ub-rhodamine cleavage fluorescence, 30 min | inhibition, % at 20 µM | 47,000 tested, 4.2% active
USP30 inh: inhibitors of human USP30 deubiquitinase; Ubiquitin carboxyl-terminal hydrolase 30 (Homo sapiens), Q70CQ3; purified USP30, Ub-rhodamine cleavage fluorescence; AID 1645860, 2021; 47,000 tested, 5.3% active; inhibition, % at 25 µM
USP10 inh: inhibitors of human USP10 deubiquitinase; purified USP10, Ub-rhodamine fluorescence, 60 min; inhibition, % at 20 µM; 47,000 tested, 1.1% active; Ubiquitin carboxyl-terminal hydrolase 10 (Homo sapiens), Q14694
USP17 block: inhibitors of human USP17 deubiquitinase. AID 1645855, 2021. 47,000 tested, 6.5% active. purified USP17, Ub-rhodamine cleavage fluorescence, 3 h. inhibition, % at 50 µM. Ubiquitin carboxyl-terminal hydrolase 17-like protein 5 (Homo sapiens), A8MUK1
USP28 block: inhibitors of human USP28 deubiquitinase; inhibition, % at 25 µM; 47,000 tested, 3% active; purified USP28, Ub-rhodamine cleavage fluorescence, 30 min; AID 1645857, 2021
Target sequence (Q96RU2 whole entry, looked up): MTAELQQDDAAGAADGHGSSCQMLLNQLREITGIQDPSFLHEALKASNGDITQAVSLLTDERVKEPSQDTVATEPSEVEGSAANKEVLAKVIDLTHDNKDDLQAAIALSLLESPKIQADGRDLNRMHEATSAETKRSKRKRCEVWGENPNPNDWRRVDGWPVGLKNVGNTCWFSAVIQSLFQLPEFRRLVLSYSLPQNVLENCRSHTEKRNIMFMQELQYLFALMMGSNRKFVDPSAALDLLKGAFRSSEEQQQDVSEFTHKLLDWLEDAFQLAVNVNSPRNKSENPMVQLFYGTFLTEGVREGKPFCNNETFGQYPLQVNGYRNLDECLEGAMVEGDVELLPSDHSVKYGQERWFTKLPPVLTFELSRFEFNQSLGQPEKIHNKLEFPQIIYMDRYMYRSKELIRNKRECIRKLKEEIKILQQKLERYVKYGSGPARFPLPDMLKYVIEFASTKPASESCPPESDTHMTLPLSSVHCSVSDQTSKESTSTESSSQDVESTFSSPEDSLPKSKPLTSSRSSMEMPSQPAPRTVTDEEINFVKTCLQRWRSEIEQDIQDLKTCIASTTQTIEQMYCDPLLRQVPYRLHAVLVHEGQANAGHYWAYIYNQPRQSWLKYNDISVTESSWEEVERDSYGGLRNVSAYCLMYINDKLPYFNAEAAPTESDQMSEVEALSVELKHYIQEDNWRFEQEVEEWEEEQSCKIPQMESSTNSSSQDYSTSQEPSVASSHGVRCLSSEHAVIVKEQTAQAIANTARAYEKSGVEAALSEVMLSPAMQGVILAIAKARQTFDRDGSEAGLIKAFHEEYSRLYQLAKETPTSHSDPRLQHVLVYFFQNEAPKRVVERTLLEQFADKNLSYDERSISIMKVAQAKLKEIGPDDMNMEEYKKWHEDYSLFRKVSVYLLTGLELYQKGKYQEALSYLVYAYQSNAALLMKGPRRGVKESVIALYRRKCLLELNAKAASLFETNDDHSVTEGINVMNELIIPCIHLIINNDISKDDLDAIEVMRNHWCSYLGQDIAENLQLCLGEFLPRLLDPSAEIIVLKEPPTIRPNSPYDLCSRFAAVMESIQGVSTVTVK
* = called active by the depositor; i = inactive; . = not tested or not shown. In the library only some 14% were active in any assay of this set; here they are far more common. No stated cut-off is given here; in the data, active means inhibition above about 30%; inactive means the rest.

SMILES | USP8 block | USP30 inh | USP10 inh | USP17 block | USP28 block
Cc1noc(-c2cc(=O)n(CC(=O)NC3CCCC3)c3ccccc23)n1 | 34.8* | -36.6 | 3.8 | 10.9 | 7.4
O=C(NCc1ccc2c(c1)OCO2)c1ccccc1OCc1ccc(F)cc1 | 15.5 | 30.8* | 14.3 | 32.5* | 17.1
Cc1nc(COc2ccccc2)sc1C(=O)NC1CCCC1 | 15.3 | 15.1 | -1.8 | 39.4* | 10.5
CCOc1ncccc1C(=O)Nc1ccnn1Cc1ccco1 | 0.7 | 7.5 | 3.2 | 5.5 | 10.9
Cc1ccn2c(=O)c(NC(=O)c3ccccc3Cl)cnc2c1 | -79.0 | -13.5 | -6.4 | -21.5 | -6.8
Cc1nnc(Nc2cccc(C3CCCN(CC(N)=O)C3)n2)s1 (configuration not stated) | 5.1 | 30.1* | 3.5 | 7.9 | 11.2
COc1ccc(NC(=O)COC(=O)Cn2cnc3ccccc32)cc1OC | -39.6 | -5.0 | 0.0 | -5.7 | -9.7
CN(C)c1ccc(C(CNC(=O)C2CCCC2)c2c[nH]c3ccccc23)cc1 (configuration not stated) | -0.7 | -28.7 | 1.3 | -6.6 | -22.0
COc1ccc(-c2nc(Cn3nnc(-c4nc(-c5ccccc5C)no4)c3C)c(C)o2)cc1 | -43.2 | -187.0 | -12.3 | -50.1 | -49.8
CC(C)(C)C(=O)NC(c1ccccc1)c1nnc(N2CCOCC2)o1 (configuration not stated) | 7.3 | 2.9 | 0.1 | 3.7 | 73.7*
O=S(=O)(c1ccccc1Cl)N1CCN(c2ccc3nnc(-c4ccco4)n3n2)CC1 | 49.7* | 38.5* | 39.2* | 72.0* | 33.8*
Cc1c(C)n(-c2ccccc2)c2ncn(CC(=O)NCc3cccc(F)c3)c(=O)c12 | 45.2* | 34.0* | 27.2 | 13.0 | -1.5
COc1ccccc1CNC(=O)Cn1cnc2c(-c3ccccc3)csc2c1=O | 69.7* | 32.8* | 40.4* | 20.7 | 20.0
O=C(NC1CC(=O)N(Cc2ccccc2)C1)c1n[nH]c2c1CCCC2 (configuration not stated) | -3.3 | 2.1 | 0.8 | 0.6 | 0.3
O=c1[nH]c(C2CCN(S(=O)(=O)c3ccc(S(=O)(=O)NC4CC4)cc3)CC2)nc2c1nnn2Cc1ccc(F)cc1 | -0.7 | 42.0* | 21.2 | . | 21.0
Cc1ccc(NC(=O)C2C3C=CC4(O3)C2C(=O)N(CCc2ccccc2)C4C(=O)NC2CCCCC2)cc1Cl (configuration not stated) | 33.9* | 6.7 | 25.3 | 25.9 | 7.2
O=C(CSc1nnc(-c2ccccc2F)n1CCc1ccccc1)c1c[nH]c2ccccc12 | -8.9 | -45.2 | -3.3 | -51.5 | -44.2
Oc1sc(C=Nc2cccc(C(F)(F)F)c2)c2ccccc12 | -60.4 | i | -5.1 | -52.0 | -90.7
COc1ccc(CC(=O)Nc2nc(-c3ccco3)c(-c3ccco3)s2)cc1 | 73.2* | -64.2 | -12.9 | 65.4* | 32.2*
O=C1N[C@H]2OCCC[C@H]2[C@H](c2ccc(C(=O)O)cc2)N1 | 11.7 | -8.5 | 1.1 | -0.1 | -0.2
Cc1cc(Br)ccc1NC(=O)CSc1nc2c(cc1C#N)C(=O)CCC2 | 7.7 | -14.9 | 6.6 | . | -9.1
O=C1CCCC[C@@H]2[C@H](C[C@@H](Cc3cccc(F)c3)N2C(=O)c2n[nH]c3c2CCCCC3)N1 | -20.0 | -17.1 | -3.6 | -24.3 | -18.1
Cc1c(CC(=O)NC2CC2)c(=O)oc2cc3c(cc12)CCC1(CCCCC1)O3 | 16.1 | 25.8 | -4.0 | 12.9 | 14.4
O=C(Nc1cccc(S(=O)(=O)N2CCCC2)c1)c1ccc(N2CCOCC2)c([N+](=O)[O-])c1 | 0.2 | 23.0 | 4.2 | 8.0 | 40.7*
Cc1ccc2nc(N3CCN(C(=O)Cc4ccccc4)CC3)sc2c1 | -6.0 | -4.0 | 2.1 | 2.2 | -8.0
SMILES | USP8 block | USP30 inh | USP10 inh | USP17 block | USP28 block
O=C(CSc1ccc2ccccc2c1)Nc1ccc2c(c1)OCCCO2 | -65.8 | 12.3 | 4.7 | 4.0 | 21.4
O=C(COc1ccc(Cl)cc1)N1CCc2cc3ccccc3nc21 | -12.3 | -13.9 | -5.1 | 65.5* | 2.3
O=C(Nc1ccc2c(c1)OCO2)N1CCCn2c(nc3ccccc32)C1 | 3.7 | 10.5 | -0.9 | -2.9 | -3.6
O=S(=O)(Nc1ccc(Oc2ccccc2)cc1)c1ccccc1 | 34.4* | 63.7* | 23.4 | 69.6* | 60.2*
O=C(Nc1ccc(Br)cc1)C1C2C=CC3(O2)C1C(=O)N(CCc1ccccc1)C3C(=O)NC1CCCCC1 (configuration not stated) | 5.2 | 15.7 | 4.0 | 9.8 | 2.6
COc1ccccc1CN1C(=O)c2nc3ccccc3n2CC1(C)C(=O)NC1CCCC1 (configuration not stated) | -1.9 | 30.3* | 1.7 | -2.1 | 9.6
CS(=O)(=O)c1ccc(NC(=O)C2CN(c3nc4c(F)cccc4s3)C2)cc1 | -11.5 | 2.4 | 1.1 | 55.3* | 14.9
COc1ccc(CC(=O)N2[C@@H](c3ccccc3)[C@@H](CO)C[C@]23CCCCNC3=O)cc1 | 2.0 | -0.9 | 1.1 | -5.8 | -3.3
Cc1onc(-c2ccccc2)c1CNS(=O)(=O)c1ccc2c(c1)OCCO2 | -8.1 | -7.5 | 1.6 | -7.1 | -2.0
COCCCNC(=O)COc1c(-c2ccc(OC)cc2)oc2ccccc2c1=O | 29.4 | 49.2* | -0.8 | 23.2 | 17.9
COc1ccc(OCCn2c(=O)c(C#N)c3n(c2=O)CCC3)cc1 | 20.4 | -127.3 | -1.4 | -21.9 | -45.2
Cc1ccc(C(=O)NCC(=O)Nc2nc3ccccc3[nH]2)cc1 | -3.0 | -3.0 | 6.0 | 41.9* | 4.2
CC1CCN(C(=O)c2snc3c(=O)n(C4CC4)c(=O)[nH]c23)CC1 | -0.6 | 23.1 | 1.1 | 0.9 | 1.9
COC(=O)CSc1ncn(-c2nc(C)cc(Oc3ccccc3)n2)n1 | 1.3 | 5.2 | 1.5 | 0.1 | 4.9
O=C(Nc1ccc(Cl)cc1)c1cccc(OCc2ccccc2)c1 | -1.0 | -4.5 | 15.4 | -0.3 | 1.2
CN(C(=O)COc1ccc(-n2cnnn2)cc1)C(c1ccccc1)c1ccccc1 | 6.9 | 35.6* | 7.8 | 13.2 | 18.0
COc1ccc(-c2cc(C(=O)NC3CCCCCC3)[nH]n2)cc1S(=O)(=O)N(C)C | -17.4 | 3.2 | -0.1 | 51.2* | 0.2
O=C(CCCn1c(=O)c2sccc2n(CC(=O)NCCC2=CCCCC2)c1=O)NCc1ccc2c(c1)OCO2 | 3.6 | 19.9 | 14.9 | 49.9* | 32.2*
COc1ccccc1NC(=O)CN=C1NS(=O)(=O)C(c2ccc(F)cc2)=C1C | 6.5 | -2.6 | 1.0 | 12.3 | 0.6
